Data as given in PubChem BioAssay.
Activity calls are given as the source filed them.

How the values were obtained:
[1] = binders of probe aFSTL3 on microarray, primary screen, stem cell growth factor project, biochemical, small-molecule microarray, fluorescence 635/667 (AID 1064); conditions: higher = more signal;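 note: measures binding of the biotinylated anti-FSTL3 antibody to printed compounds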
[2] = binders from COS7 lysate, DM2A8 probe, primary screen, torsin A project, cell lysate, small-molecule microarray, fluorescence 635/667 (AID 1065); conditions: higher = more signal, COS7 lysate expressing mutant human TOR1A
[3] = binders of probe aFGF2 on microarray, primary screen, stem cell growth factor project, biochemical, small-molecule microarray, fluorescence 635/667 (AID 1067); conditions: higher = more signal;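 note: measures binding of biotinylated aFGF2 protein to printed compounds on slides; z-score merges feature fluorescence and signal-to-noise across triplicate slides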
[4] = binders of probe aFGF10 on microarray, primary screen, stem cell growth factor project, biochemical, small-molecule microarray, fluorescence 635/667 (AID 1071); conditions: higher = more signal;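 note: score merges 667 nm spot intensity and signal to noise from triplicate slides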
[5] = biological target: Neurogenic locus notch homolog protein 2 (Homo sapiens) (UniProt Q04721); assay: Notch2 binders on small-molecule microarrays, primary screen, biochemical, small-molecule microarray, 635 nm fluorescence, stem cell growth factors (AID 1073); conditions: Notch2 binding, higher = more signal
[6] = biological target: Pro-neuregulin-1, membrane-bound isoform (Homo sapiens) (UniProt Q02297); assay: NRG1 binders on small-molecule microarrays, primary screen, psychiatric disease protein project, biochemical, small-molecule microarray, fluorescence 635/667 (AID 1075); conditions: NRG1 binding, 635 nm fluorescence, higher = more signal;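 note: score combines 667 nm spot fluorescence with signal to noise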
[7] = test system: Neuregulin-1 EGF-like domain; assay: binders of neuregulin-1 EGF-like domain, primary screen, biochemical, small-molecule microarray, 635 nm fluorescence (AID 1081); conditions: small-molecule microarray binding, higher = more signal;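 note: binding of the protein to compounds printed on small-molecule microarray slides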
[8] = FRG1 promoter luciferase signal modulators, primary screen, FRG1 inhibition for FSHD, cell-based, C2C12 myotubes, firefly/Renilla luciferase, luminescence (AID 1084); conditions: higher = more signal, called active from +8 up or from −8 down
[9] = binders of probe aFST on microarray, primary screen, stem cell growth factor project, biochemical, small-molecule microarray, fluorescence 635/667 (AID 1086); conditions: higher = more signal;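 note: score merges 667 nm fluorescence with signal-to-noise of each printed compound spot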
[10] = binders of probe aHhip on microarray, primary screen, stem cell growth factor project, biochemical, small-molecule microarray, fluorescence 635/667 (AID 1087); conditions: higher = more signal;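 note: score merges spot fluorescence at 667nm with spot signal to noise ratio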

Sequence of Neurogenic locus notch homolog protein 2 (Homo sapiens) (Q04721 whole entry, looked up, canonical isoform): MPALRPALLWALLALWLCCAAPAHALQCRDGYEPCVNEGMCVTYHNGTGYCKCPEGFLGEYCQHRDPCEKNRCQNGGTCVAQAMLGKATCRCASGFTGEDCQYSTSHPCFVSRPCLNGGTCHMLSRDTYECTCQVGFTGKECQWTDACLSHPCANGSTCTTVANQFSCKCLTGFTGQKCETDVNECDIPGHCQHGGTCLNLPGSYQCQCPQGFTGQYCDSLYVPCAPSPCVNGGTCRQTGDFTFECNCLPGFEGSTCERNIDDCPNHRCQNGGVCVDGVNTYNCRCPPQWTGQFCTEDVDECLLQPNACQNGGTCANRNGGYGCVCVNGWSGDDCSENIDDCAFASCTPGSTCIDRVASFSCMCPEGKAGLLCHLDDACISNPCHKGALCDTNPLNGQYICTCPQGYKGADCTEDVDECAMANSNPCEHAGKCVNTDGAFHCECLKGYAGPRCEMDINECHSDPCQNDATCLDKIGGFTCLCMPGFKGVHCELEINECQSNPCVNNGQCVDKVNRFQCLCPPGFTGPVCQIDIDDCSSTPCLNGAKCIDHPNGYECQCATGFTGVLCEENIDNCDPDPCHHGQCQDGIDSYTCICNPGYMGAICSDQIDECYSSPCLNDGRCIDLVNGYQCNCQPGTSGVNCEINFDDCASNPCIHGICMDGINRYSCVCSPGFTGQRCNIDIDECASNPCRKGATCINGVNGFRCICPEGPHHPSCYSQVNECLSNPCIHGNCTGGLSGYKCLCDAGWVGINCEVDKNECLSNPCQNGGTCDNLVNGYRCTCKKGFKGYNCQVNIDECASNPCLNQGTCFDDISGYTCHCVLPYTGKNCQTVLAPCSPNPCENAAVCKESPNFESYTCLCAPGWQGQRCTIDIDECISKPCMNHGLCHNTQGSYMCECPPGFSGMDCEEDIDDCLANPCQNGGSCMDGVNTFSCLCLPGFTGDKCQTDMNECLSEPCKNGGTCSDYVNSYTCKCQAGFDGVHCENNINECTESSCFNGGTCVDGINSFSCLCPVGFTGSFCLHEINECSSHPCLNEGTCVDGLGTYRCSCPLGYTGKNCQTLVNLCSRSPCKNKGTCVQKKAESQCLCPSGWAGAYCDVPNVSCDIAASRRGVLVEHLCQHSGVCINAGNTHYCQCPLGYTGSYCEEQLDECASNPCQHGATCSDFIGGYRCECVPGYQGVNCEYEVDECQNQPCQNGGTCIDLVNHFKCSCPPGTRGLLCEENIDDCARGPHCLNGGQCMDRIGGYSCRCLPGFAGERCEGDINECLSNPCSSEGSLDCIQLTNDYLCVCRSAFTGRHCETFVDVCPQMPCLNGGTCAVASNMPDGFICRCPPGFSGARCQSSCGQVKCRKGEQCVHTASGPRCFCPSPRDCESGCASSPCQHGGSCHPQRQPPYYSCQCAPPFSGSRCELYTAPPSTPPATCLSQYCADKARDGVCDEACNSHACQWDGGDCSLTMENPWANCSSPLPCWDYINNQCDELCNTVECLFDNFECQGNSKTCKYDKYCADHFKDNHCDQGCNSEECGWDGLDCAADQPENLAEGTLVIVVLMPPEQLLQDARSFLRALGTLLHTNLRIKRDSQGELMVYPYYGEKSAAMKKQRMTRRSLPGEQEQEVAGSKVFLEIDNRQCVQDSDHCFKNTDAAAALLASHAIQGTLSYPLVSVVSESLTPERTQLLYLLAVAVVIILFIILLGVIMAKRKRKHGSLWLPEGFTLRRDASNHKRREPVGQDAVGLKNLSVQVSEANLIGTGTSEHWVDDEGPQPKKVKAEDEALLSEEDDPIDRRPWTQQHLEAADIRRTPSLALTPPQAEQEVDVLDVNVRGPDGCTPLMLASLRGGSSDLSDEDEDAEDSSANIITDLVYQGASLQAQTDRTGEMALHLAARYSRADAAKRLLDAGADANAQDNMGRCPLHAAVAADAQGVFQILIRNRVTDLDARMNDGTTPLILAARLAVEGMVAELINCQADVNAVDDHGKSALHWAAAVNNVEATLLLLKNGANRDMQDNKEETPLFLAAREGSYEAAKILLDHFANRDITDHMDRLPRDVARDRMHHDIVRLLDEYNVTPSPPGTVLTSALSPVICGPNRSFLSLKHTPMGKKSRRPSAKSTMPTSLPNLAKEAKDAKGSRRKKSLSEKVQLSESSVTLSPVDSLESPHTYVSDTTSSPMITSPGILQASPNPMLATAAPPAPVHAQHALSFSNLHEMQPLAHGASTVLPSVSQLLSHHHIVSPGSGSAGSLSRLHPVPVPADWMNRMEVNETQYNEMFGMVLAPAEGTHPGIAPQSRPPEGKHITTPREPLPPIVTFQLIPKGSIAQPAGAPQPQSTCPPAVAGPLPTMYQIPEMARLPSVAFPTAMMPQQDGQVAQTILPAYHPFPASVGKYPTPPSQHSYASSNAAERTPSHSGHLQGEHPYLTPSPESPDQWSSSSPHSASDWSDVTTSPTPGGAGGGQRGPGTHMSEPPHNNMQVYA
Sequence of Pro-neuregulin-1, membrane-bound isoform (Homo sapiens) (Q02297 whole entry, looked up, the tested form may be a part, canonical isoform): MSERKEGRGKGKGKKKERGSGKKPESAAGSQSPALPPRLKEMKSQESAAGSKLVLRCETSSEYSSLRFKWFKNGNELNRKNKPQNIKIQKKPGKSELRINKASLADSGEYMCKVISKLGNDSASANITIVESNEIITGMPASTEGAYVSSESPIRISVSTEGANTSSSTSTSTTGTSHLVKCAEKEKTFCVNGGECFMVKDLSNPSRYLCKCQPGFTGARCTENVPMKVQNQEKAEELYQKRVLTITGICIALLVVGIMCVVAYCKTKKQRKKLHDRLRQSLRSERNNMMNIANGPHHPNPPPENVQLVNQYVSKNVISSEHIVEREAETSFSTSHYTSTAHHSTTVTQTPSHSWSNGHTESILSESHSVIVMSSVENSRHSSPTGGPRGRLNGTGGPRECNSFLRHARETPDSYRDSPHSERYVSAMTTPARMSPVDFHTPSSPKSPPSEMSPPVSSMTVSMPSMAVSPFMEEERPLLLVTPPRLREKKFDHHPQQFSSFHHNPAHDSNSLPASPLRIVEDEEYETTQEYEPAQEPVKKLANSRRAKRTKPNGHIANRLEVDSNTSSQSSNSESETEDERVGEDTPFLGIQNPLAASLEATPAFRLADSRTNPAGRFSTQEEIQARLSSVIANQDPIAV

Structure (SMILES)	composite z-score [1]	composite z-score [2]	composite z-score [3]	composite z-score [4]	composite z-score [5]	composite z-score [6]	composite z-score [7]	z-score [8]	composite z-score [9]	composite z-score [10]
Cc1cc(C)c(C(O)C2C=CC3C(=O)N(c4ccccc4)C(=O)C3N2Nc2ccccc2F)c(C)c1 (stereo not given)	-0.0327	-0.437	-0.01	-0.0495	0.565	1.07	1.09	0.717 (inactive)	0.439	0.0854
Cc1ccc(S[C@]2(C(=O)O)CC(=O)N(C3CCCCC3)[C@@H]2c2ccc(CO)cc2I)cc1	-0.0155	0.165	-0.0986	0.52	0.762	1.43	1.2	-0.163 (inactive)	1.23	-0.0898
O=C1O[C@H](c2ccccc2)[C@H](c2ccccc2)N2[C@H]1[C@@H](C(=O)O)[C@]1(C(=O)Nc3ccc(C#CCCO)cc31)[C@H]2c1ccccc1OCCO	-0.324	0.627	-0.0962	0.21	-0.0765	0.944	1.23	0.37 (inactive)	-0.0238	-0.0994
CN(C)C(=O)[C@@]1(Cc2ccccc2CN=[N+]=[N-])N=C(c2ccc(OCCCO)cc2)O[C@H]1c1ccccc1N=[N+]=[N-]	0.388	0.021	0.0362	1.2	1.55	1.88	1.25	-1.34 (inactive)	1.44	0.0071
CCCCCN1CC=CC23O[C@@H]4C=CCCOC(=O)C4[C@H]2C(=O)N(CCCCCCO)[C@@H]3C1=O (stereo not given in full)	0.0199	-0.336	-0.169	0.0401	-0.812	1.98	0.99	-0.457 (inactive)	-0.658	-0.0994
Cc1ccc(F)cc1S(=O)(=O)N[C@@H]1CCN(Cc2ccc(Br)cc2)C1	-0.414	0.673	-0.23	-0.207	0.414	-0.107	0.035	-2.08 (inactive)	0.258	-0.0994
CC(=O)NCCCC[C@@H]1NC(=O)[C@@H]2C[C@H](C(=O)NCCCCCN)[C@H](c3cccc(OCCO)c3)N2C1=O	-0.0173	1.92	0.0322	0.742	0.542	1.7	1.01	0.301 (inactive)	0.268	-0.245
COC(=O)[C@@]1(Cc2ccc(OC)cc2)[C@H]2c3cc(C(=O)N4CCCC4)n(CCc4c[nH]c5ccc(OC)cc45)c3C[C@H]2CN1C(=O)c1ccccc1	1.49	1.14	0.204	0.686	1.74	0.898	1.16	0.49 (inactive)	1.55	-0.161
COC(=O)[C@@]1(Cc2ccc(F)cc2)[C@H]2c3cc(C(=O)N(C)C)n(Cc4ccc(OC(F)(F)F)cc4)c3C[C@H]2CN1C(=O)c1ccccc1	-0.252	0.34	-0.12	0.369	0.708	0.109	0.429	0.306 (inactive)	0.402	-0.305
COc1ccc(CCNC(=O)[C@@]2(Cc3ccccc3I)c3ccccc3C(=O)N(C3CCCCC3)[C@H]2c2ccc(CO)cc2)cc1	-0.0515	-0.256	-0.079	-0.0337	0.281	0.56	0.897	-4.25 (inactive)	0.384	-0.0645
Cc1ccc(NN2C(C(O)c3c(F)cccc3Cl)C=CC3C(=O)N(C4CCCCC4)C(=O)C32)cc1 (stereo not given)	1.14	0.44	0.0749	0.507	1.55	1.46	1.06	0.0701 (inactive)	0.697	-0.254
O=C1[C@H]2C=C(I)[C@H](C[C@@H]2OCCOCCO)[C@@]12CO2	-0.444	0.97	-0.0877	0.454	0.67	-0.183	0.653	0.843 (inactive)	-0.192	0.0722
CCCCCCCCCC(O)C1C=CC2C(=O)N(c3ccccc3)C(=O)C2N1Nc1cc(OC)c(OC)c(OC)c1 (stereo not given)	-0.0386	-0.666	0.0166	0.23	0.45	0.856	0.487	0.393 (inactive)	0.199	-0.13
